Consider 1 compound from PubChem BioAssay AID2284133 (EPA ToxCast).

SMILES strings stand for the structures. The source made the active and inactive calls. How the source made its calls: active means hit-call score of the fitted dose curve at least 0.9, where 1 is the maximum; inactive means score below 0.9.

Sequence of human MARK1 CAMK Kinase, MARK1 (gene 4139) (Q9P0L2 whole entry, looked up): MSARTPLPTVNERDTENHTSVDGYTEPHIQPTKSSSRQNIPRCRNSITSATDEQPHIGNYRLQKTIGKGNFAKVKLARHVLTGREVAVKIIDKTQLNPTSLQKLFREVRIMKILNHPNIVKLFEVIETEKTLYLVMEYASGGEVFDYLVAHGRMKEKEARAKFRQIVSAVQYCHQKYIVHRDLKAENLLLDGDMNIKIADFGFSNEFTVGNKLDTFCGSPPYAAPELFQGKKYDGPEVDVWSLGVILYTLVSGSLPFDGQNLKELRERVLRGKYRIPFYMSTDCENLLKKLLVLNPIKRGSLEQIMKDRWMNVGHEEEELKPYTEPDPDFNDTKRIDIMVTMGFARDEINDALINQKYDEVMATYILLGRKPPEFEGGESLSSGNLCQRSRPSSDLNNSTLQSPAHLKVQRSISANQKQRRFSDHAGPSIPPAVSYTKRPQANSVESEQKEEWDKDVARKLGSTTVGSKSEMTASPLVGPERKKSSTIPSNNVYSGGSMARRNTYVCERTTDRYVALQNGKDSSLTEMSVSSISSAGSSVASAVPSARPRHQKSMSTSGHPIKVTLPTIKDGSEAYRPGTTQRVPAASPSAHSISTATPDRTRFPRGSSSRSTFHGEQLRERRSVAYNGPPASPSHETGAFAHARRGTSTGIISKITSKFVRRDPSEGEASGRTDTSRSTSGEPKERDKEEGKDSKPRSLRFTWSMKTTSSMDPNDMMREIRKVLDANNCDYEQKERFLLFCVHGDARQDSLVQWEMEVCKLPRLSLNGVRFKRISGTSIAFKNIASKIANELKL

The assay addresses human MARK1 CAMK Kinase, MARK1 (gene 4139) (UniProt Q9P0L2). Briefly: ERF_FR_ENZ_hMARK1: Eurofins (ERF) Enzymatic Radiometric [Km ATP] KinaseProfiler LeadHunter Assay for human MARK1 CAMK Kinase. Here is the method: ERF_FR_ENZ_hMARK1 is a biochemical, single-readout assay that uses extracted gene-proteins in a cell-free assay. Measurements were taken 0.5 hour after chemical dosing in a 96-well plate. See MARK1 Human CAMK Kinase Enzymatic LANCE Assay [Km ATP], Cerep.ERF_FR_ENZ_hMARK1 is an assay component calculated from the ERF_FR_ENZ_hMARK1 assay. It is designed to measure enzyme activity using a type of enzyme reporter as detected by fluorescence intensity with LANCE technology.Data from the assay component ERF_FR_ENZ_hMARK1 was analyzed at the assay endpoint, ERF_FR_ENZ_hMARK1, in the positive analysis fitting direction relative to DMSO as the negative control and baseline of activity. Using a type of enzyme reporter, loss-of-signal activity can be used to understand changes in enzymatic activity as they relate to gene MARK1. To generalize the intended target to other relatable targets, this assay endpoint is annotated to the kinase intended target family, where the subfamily is serine/threonine kinase.
[…] is incubated with 50 mM Na-b-glycerophosphate pH 7.5, 0.1 mM EGTA, 30 uM […], 10 mM MgAcetate and [gamma-33P]-ATP (specific activity and concentration as required). The reaction is initiated by the […] addition of the Mg/ATP mix. After incubation for 40 minutes at room temperature, the reaction is stopped by the addition of phosphoric acid to a concentration of 0.5%. […]
For `O=C(/C=C/c1ccc(O)cc1)CC(=O)/C=C/c1ccc(O)cc1`, the call was inactive.
